These results are taken from PubChem BioAssay AID1851 (National Center for Advancing Translational Sciences (NCATS), 2009).

Values joined by “and” are separate entries in the source; they are usually repeats but may differ in a detail not shown here. Equal values may be shown once. Screen size: about 16,000 compounds; about 5,100 (32%) were called active. Inconclusive results (about 25%) are left out. Calls follow the shape of the dose curve; as a rule, active = well fitted curve in the direction sought with a large enough effect; inconclusive = small, poorly fitted or top-dose-only effect, or effect the other way; inactive = no such curve, though single readings can be large or run the other way. Some of the results follow.
% is scaled to controls: 0 for no effect and ±100 for the full control effect.

Cytochrome P450 3A4 (Homo sapiens), sequence (P08684 whole entry, looked up): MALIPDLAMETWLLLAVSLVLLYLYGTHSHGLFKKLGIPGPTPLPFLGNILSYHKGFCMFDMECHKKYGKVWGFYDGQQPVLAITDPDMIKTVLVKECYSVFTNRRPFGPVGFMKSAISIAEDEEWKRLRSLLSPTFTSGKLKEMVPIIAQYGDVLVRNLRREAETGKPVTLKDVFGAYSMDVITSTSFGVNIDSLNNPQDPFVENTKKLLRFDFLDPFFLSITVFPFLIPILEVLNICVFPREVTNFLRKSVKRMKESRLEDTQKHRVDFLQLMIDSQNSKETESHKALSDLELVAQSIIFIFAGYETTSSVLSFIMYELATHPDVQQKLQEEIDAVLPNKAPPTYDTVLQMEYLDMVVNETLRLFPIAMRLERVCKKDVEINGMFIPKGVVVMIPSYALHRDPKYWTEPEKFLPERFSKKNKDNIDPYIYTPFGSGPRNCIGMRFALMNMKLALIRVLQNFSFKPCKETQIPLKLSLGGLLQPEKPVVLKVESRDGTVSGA

This experiment concerns the target Cytochrome P450 3A4 (Homo sapiens) (UniProt P08684). Put plainly: Cytochrome panel assay with activity outcomes. Particulars: recombinant CYP, pro-luciferin dealkylation, luminescence, p450-cyp3a4; series mostly up to 57.1 µM; activity, negative = inhibition: at the top concentration.
Consider `Cc1ccc(/C=N/n2c(COc3ccccc3)n[nH]c2=S)s1`, for which the “activity, negative = inhibition” value is 14.5% (inactive).
Turning to `CC(C)C(NC(=O)OCc1ccccc1)C(=O)O` (stereo unspecified), the “activity, negative = inhibition” value is 2.93% (inactive).
On the same count and under the same terms, under `CCC(=O)NNc1cc(=O)c2c(=O)n(C)c(=O)n(C)c2[nH]1` stands 1.3% [at 2.29 µM] (inactive).
Consider `COc1ccc(CCNC(=O)C2CCCN(Cc3nc(-c4cccc(Cl)c4)oc3C)C2)cc1OC` (stereo unspecified), for which the AC50 is 2 µM (active).
`Cc1ccc(CS(=O)(=O)CCC(=O)NCCCN2CCCC2)cc1`: the AC50 is 28.2 µM (active).
Same read-out and setting: the same measure for `CN(C)c1ccc(NC(=O)CSc2nc(N)c(C(=O)Nc3ccc(N(C)C)cc3)s2)cc1`: 4.47 µM (active).
For `C=C(C)CN(CC#N)CC(=C)C`, the activity, negative = inhibition is -17.3% [at 11.4 µM] (inactive).
On to `COc1ccc(NC(=O)N2CCCC3(CCN(C(=O)c4cccn4C)CC3)C2)cc1`, for which the AC50 was 25.1 µM (active).
With `CCCC[C@H]1C[C@@H]1[C@@H]1N(P(=O)(c2ccccc2)c2ccccc2)[C@](CO)(c2ccccc2)CC12CC2`, the AC50 is 2 µM (active).
Turning to `CCN(CC)C(=O)c1sc2[nH]c(=S)n(-c3ccccc3)c(=O)c2c1C`, the “activity, negative = inhibition” value was -14.5% (inactive).
Regarding `CCCCCC1=C2CNC(CCC)(C(=O)OC)C=C2C(C)C1=O` (stereo unspecified), the AC50 is 20 µM (active).
The same measure, in the same setting: the same measure for `Cc1ccccc1-c1ccc2ncnc(-n3ccnc3)c2c1`: 0.501 µM (active).
For the compound `O=C(Nc1ccccc1)[C@@]12C[C@@H]1/C(=N/O)c1ccccc1O2`, the “activity, negative = inhibition” value is -18.7% (inactive).
The same measure, in the same setting: under `Cc1noc(C)c1C(=O)N1CCC2(CCN(Cc3ccccc3)CC2)CC1` stands -9.16% (inactive).
For the compound `CCOc1ccc2nc(NC(=O)c3ccc(S(=O)(=O)N4CCOCC4)cc3)sc2c1`, the “activity, negative = inhibition” value is -15% (inactive).
On the same count and under the same terms, under `COc1ccc(Oc2nc3ccccc3nc2C(F)(F)F)cc1` stands 2.66% [at 2.29 µM] (inactive); under `CN(C(=O)c1cnc(N2CCN(c3ncccn3)CC2)c2ccccc12)c1ccc(Cl)cc1`, 28.1% [at 11.4 µM] (inactive).
For the compound `CC1(C)CC(=O)C2=C(C1)N(Cc1cccnc1)C(=O)C2(NC(=O)c1cccnc1)C(F)(F)F` (stereo unspecified), the AC50 was 12.6 µM (active).
`COc1cc(NC(=O)C2CCN(S(=O)(=O)c3cccc4nonc34)CC2)cc(OC)c1`: the AC50 is 3.16 µM (active).
For `O=[N+]([O-])c1ccc(N2CCCC2)cc1NCc1ccccc1`, the AC50 was 15.8 µM (active).
As to `C[C@H]1C2=C3C(CC[C@H]4C(OCc5ccc(F)cc5C(F)(F)F)OC[C@](C)([C@@H]34)N(C(=O)OC(C)(C)C)C2)C2COC(=O)OCC21` (stereo partly specified), the concentration at half-maximal activity (AC50) is 20 µM (active).
For the compound `COc1ccccc1OCC(=O)NNC(=O)c1cnccn1`, the activity, negative = inhibition was 16% [at 2.29 µM] (inactive).
Still for that read-out and setting: the same measure for `C[C@H](NC(=O)c1ccc(Cl)c(Cl)c1)c1ccc(-c2ccccc2)cc1`: -6.52% [at 11.4 µM] (inactive).
As to `CC(C)(O)c1cn(-c2nonc2N)nn1`, the “activity, negative = inhibition” value was -2.62% (inactive).
In the case of `O=C1C[C@@H](O)[C@@H](O)[C@H]2[C@@H]3C(=O)N(c4cccc(Oc5ccccc5)c4)C(=O)[C@@H]3CC[C@H]12`, the activity, negative = inhibition is -19.7% [at 11.4 µM] (inactive) and -7.2% [at 11.4 µM] (inactive).
On to `Cc1nc2ccccc2n1CC(=O)N/N=C\c1ccccn1`, for which the “activity, negative = inhibition” value was -14.7% (inactive).
On the same count and under the same terms, the same measure for `Clc1cc2c(c(CSC3=NCN(CC4CC4)CN3)c1)OCOC2`: -21.4% [at 11.4 µM] (inactive).
On the same count and under the same terms, under `Cc1nc(C(=O)Nc2cccc(Cl)c2Cl)nn1-c1cc(OC(C)C)c(Cl)cc1Cl` stands -26.4% (inactive).
`Cc1nc(Oc2ccc(Cl)cc2)c2oc3ccccc3c2n1`: the activity, negative = inhibition is 5.99% [at 2.29 µM] (inactive).
With `Nc1nc(N)nc(CC(=O)O)n1`, the activity, negative = inhibition is -10.1% [at 11.4 µM] (inactive).
As for `COC(=O)[C@]1(C)CCC(c2ccc(C)cc2)=C(CC(=O)O)C1`, the activity, negative = inhibition was -9.37% [at 11.4 µM] (inactive).
In the case of `Cc1cnc(CNc2ccnc(-c3cccnc3)n2)cn1`, the AC50 was 5.01 µM (active).
Consider `CCC(C)(C)n1nnnc1C(C(C)C)N(CCCO)Cc1cc2cc(C)ccc2[nH]c1=O` (stereo unspecified), for which the AC50 is 2 µM (active).
With `O=C(NCc1ccccc1)C(c1cccs1)N(Cc1cccs1)C(=O)c1cnccn1` (stereo unspecified), the half-maximal activity concentration (AC50) is 0.891 µM (active).
On the same count and under the same terms, the same measure for `Cc1ccc2c(c1)N(CCC(=O)NCc1cccnc1)C(=O)CO2`: 3.55 µM (active).
Same read-out and setting: the same measure for `O=C(/C=C\c1ccc2c(c1)OCO2)c1ccc(F)cc1`: 3.16 µM (active).
Turning to `O=C(NN=C1C2CC3CC(C2)CC1C3)c1ccncc1`, the AC50 is 25.1 µM (active).
Regarding `CN1CCC[C@@H](CC2c3ccccc3Sc3ccccc32)C1`, the activity, negative = inhibition was -7.59% [at 25.6 µM] (inactive).
With `c1ccc(SCc2nc3ccccc3[nH]2)cc1`, the AC50 is 12.6 µM (active).
`CCN(CC)C[C@@H](O)c1ccc2ccc3ccccc3c2c1`: the activity, negative = inhibition is -25.1% [at 11.4 µM] (inactive).
For `COc1cc(/C=C(/C#N)c2nc3ccccc3[nH]2)ccc1Oc1ncccc1[N+](=O)[O-]`, the AC50 was 1.58 µM (active).
On to `COc1cccc(OC)c1OCCCCN1CCCC1`, for which the “activity, negative = inhibition” value was -8.41% (inactive).
For `COc1ccc(S(=O)(=O)N2CCN(CC(=O)Nc3cccc(F)c3)CC2)cc1`, the AC50 was 7.94 µM (active).
As to `O=Nc1c(O)n(Cc2ccc(Cl)cc2)c2ccccc12`, the AC50 was 17.8 µM (active).
For `Cc1ccccc1N1CCN(C(=O)c2ccccc2NC(=O)/C=C\C(=O)O)CC1`, the “activity, negative = inhibition” value is -14.2% (inactive).
Regarding `COC(=O)N1CCC2(CCN(C(=O)Nc3cccc(F)c3)CC2)CC1`, the “activity, negative = inhibition” value was 28.7% (inactive).
